{"source": "the supplement of paper PMC11732987", "about": "“Enantioselective OTUD7B fragment discovery through chemoproteomics screening and high-throughput optimisation” (Communications Chemistry, 2025)", "experiment_in_all_cases": "log2 ratio of Biotin-Ahx-Ub-VS probe labelling (fragment/DMSO); higher = less target engagement (more negative = stronger competition), active = hit call of the paper (q ≤ 0.05, log2 ratio ≤ -1)", "details_in_all_cases": "compound concentration: 200 uM; treatment time: 3 h", "key": {"[1]": {"target": "T1, OTUD6B (UniProt Q8N6M0)", "T1 sequence (whole entry)": "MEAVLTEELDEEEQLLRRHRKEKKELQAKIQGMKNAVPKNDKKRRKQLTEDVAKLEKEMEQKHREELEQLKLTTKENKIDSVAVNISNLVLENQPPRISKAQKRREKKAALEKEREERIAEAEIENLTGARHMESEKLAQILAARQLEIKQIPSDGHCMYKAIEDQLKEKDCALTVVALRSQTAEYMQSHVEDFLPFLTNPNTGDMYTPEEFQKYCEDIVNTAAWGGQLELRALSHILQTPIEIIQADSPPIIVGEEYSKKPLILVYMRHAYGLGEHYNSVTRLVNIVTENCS", "summary_of_the_method": "(§1)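 Fragment (200 µM) or vehicle was incubated for 3 h with triplicate HEK293T lysate samples of 495 µg, which were then treated with Biotin-Ahx-Ub-VS at 0.5 µM final for 1 h. Labelled DUBs were enriched on NeutrAvidin, digested with LysC and trypsin, and analysed by diaPASEF LC-MS/MS. Values are average log2 fragment/vehicle ratios from an unpaired t-test on global-median-normalised Spectronaut label-free quantities, using proteins with ≥2 unique peptides.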"}, "[2]": {"target": "T2, OTUD7B (UniProt Q6GQQ9)", "T2 sequence (whole entry)": "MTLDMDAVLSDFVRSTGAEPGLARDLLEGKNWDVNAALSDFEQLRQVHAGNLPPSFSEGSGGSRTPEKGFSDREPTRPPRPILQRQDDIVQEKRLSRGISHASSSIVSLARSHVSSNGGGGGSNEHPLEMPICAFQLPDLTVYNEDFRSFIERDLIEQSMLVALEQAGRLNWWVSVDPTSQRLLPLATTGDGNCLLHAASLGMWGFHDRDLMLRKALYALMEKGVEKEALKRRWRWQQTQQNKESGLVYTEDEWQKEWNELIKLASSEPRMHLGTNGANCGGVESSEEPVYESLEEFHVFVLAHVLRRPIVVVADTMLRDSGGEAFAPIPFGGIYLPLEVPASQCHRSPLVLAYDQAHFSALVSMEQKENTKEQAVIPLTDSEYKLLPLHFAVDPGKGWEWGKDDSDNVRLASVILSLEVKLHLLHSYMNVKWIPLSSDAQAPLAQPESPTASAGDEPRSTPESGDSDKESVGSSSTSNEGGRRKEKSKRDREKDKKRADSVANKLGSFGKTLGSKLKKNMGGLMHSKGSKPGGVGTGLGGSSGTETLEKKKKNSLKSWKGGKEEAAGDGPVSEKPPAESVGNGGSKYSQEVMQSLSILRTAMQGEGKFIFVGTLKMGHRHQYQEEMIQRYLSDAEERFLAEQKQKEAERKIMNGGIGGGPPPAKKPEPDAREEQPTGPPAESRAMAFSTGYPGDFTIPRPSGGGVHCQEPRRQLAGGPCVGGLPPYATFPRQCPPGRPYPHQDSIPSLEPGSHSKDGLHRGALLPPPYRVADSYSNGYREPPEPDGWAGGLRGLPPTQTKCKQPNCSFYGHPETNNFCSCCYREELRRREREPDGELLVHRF", "summary_of_the_method": "as §1"}, "[3]": {"target": "PRPF8 (UniProt Q6P2Q9)", "summary_of_the_method": "as §1"}, "[4]": {"target": "T3, PSMD7 (UniProt P51665)", "T3 sequence (whole entry)": "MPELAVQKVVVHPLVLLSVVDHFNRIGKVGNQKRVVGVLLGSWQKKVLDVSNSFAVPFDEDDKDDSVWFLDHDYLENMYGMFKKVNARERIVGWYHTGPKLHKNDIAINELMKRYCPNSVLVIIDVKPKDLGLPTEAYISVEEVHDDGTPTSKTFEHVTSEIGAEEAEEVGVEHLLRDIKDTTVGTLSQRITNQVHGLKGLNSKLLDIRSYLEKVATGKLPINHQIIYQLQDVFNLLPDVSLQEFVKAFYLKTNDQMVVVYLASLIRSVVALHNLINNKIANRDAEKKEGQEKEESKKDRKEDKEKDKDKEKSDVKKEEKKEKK", "summary_of_the_method": "as §1"}, "[5]": {"target": "UCHL1 (UniProt P09936)", "sequence (P09936 whole entry, looked up)": "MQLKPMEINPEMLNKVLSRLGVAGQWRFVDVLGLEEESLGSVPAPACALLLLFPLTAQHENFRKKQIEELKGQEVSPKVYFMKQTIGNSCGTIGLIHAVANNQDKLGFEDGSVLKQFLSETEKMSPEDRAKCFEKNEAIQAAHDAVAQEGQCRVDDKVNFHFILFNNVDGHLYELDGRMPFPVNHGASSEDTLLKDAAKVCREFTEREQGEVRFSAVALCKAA", "summary_of_the_method": "as §1"}, "[6]": {"target": "T4, UCHL3 (UniProt P15374)", "T4 sequence (whole entry)": "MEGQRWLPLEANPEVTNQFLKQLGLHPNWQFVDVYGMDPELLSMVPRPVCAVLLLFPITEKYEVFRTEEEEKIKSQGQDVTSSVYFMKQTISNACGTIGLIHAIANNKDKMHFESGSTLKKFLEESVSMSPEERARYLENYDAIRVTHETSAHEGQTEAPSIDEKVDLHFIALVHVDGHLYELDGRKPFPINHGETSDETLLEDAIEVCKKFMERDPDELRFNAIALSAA", "summary_of_the_method": "as §1"}, "[7]": {"target": "T5, UCHL5 (UniProt Q9Y5K5)", "T5 sequence (whole entry)": "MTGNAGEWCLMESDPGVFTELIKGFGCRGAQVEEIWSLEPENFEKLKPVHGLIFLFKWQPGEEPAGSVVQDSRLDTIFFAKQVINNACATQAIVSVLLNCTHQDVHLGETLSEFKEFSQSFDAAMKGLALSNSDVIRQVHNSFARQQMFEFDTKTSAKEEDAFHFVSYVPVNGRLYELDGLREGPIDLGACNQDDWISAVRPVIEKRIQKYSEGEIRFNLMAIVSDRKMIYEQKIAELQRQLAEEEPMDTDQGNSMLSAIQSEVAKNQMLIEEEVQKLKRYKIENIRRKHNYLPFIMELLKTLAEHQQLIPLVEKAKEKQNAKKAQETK", "summary_of_the_method": "as §1"}, "[8]": {"target": "USP10 (UniProt Q14694)", "sequence (Q14694 whole entry)": "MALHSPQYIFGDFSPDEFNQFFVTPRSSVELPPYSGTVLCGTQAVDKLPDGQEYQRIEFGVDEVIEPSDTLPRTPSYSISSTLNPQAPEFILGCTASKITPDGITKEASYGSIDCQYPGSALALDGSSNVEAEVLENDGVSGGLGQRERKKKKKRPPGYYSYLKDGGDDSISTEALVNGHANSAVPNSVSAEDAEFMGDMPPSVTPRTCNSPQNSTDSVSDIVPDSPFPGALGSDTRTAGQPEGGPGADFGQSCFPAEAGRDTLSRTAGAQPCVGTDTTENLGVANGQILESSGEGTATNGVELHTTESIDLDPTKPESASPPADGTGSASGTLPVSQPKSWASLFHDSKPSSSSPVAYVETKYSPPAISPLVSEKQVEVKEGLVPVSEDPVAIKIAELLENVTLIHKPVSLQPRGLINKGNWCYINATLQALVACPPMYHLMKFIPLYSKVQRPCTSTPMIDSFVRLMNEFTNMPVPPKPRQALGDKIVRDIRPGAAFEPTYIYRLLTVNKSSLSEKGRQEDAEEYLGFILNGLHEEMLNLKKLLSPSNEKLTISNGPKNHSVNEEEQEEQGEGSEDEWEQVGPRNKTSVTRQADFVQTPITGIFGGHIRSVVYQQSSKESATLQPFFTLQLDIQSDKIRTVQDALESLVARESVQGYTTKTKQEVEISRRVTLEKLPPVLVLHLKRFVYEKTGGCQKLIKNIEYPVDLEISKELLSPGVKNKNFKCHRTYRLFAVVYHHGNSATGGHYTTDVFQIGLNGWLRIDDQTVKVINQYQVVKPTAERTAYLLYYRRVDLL", "summary_of_the_method": "as §1"}, "[9]": {"target": "T6, USP15 (UniProt Q9Y4E8)", "T6 sequence (whole entry)": "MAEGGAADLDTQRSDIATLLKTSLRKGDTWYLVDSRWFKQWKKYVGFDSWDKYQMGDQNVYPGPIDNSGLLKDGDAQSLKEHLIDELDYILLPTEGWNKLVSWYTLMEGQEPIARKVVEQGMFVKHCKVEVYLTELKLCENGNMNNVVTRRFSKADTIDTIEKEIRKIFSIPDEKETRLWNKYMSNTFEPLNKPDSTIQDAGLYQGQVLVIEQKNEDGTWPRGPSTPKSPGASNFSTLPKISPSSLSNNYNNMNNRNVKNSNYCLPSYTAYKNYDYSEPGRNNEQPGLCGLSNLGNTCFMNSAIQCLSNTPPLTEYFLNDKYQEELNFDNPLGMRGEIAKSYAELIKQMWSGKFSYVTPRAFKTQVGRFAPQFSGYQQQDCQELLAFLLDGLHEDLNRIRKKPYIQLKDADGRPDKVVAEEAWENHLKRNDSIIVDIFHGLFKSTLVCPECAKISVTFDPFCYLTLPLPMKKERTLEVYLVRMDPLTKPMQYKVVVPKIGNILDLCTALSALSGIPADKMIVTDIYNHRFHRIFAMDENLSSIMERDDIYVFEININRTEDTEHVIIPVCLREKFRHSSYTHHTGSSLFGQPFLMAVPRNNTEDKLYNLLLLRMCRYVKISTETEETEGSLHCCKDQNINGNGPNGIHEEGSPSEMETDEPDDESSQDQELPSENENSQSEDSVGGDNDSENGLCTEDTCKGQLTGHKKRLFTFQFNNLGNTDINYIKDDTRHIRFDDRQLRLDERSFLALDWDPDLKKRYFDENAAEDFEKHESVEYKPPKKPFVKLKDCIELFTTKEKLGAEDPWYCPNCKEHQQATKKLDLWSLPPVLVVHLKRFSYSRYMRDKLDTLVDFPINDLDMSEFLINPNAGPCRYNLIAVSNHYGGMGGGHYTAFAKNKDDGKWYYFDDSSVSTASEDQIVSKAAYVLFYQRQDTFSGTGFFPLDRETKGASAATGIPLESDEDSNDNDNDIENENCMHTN", "summary_of_the_method": "as §1"}, "[10]": {"target": "USP16 (UniProt Q9Y5T5)", "sequence (Q9Y5T5 whole entry, looked up)": "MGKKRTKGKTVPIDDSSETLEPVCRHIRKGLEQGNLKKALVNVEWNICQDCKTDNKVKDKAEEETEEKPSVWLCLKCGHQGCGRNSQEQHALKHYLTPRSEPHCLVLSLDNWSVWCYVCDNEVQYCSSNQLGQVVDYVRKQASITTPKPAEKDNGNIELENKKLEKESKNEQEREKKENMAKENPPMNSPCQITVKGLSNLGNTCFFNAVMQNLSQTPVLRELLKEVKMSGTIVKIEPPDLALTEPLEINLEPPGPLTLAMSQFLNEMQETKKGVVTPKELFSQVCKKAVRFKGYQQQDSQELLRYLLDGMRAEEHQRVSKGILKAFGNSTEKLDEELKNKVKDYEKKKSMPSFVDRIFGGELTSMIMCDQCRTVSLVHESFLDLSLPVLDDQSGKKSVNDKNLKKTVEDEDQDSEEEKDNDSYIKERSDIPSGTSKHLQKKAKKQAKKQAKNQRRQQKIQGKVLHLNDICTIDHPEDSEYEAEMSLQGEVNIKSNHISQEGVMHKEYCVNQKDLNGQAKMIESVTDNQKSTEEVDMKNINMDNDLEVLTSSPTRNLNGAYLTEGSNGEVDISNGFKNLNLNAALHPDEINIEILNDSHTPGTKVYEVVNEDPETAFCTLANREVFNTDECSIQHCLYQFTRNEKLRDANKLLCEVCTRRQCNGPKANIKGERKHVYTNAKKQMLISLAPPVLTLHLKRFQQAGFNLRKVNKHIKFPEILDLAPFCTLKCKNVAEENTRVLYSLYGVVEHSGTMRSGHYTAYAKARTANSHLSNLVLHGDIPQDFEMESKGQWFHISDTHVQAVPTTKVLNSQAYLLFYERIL", "summary_of_the_method": "as §1"}}, "note": "Values without a mark were called inactive.", "data": [{"molecule": "Cc1ccc(CNC(=O)CCl)nc1C.Cl", "values": [{"measurement": "log2 ratio of Biotin-Ahx-Ub-VS probe labelling", "setting": "[1]", "value": 0.146}, {"measurement": "log2 ratio of Biotin-Ahx-Ub-VS probe labelling", "setting": "[2]", "value": -0.314}, {"measurement": "log2 ratio of Biotin-Ahx-Ub-VS probe labelling", "setting": "[3]", "value": 0.14}, {"measurement": "log2 ratio of Biotin-Ahx-Ub-VS probe labelling", "setting": "[4]", "value": -0.305}, {"measurement": "log2 ratio of Biotin-Ahx-Ub-VS probe labelling", "setting": "[5]", "value": "-1.07 (active)"}, {"measurement": "log2 ratio of Biotin-Ahx-Ub-VS probe labelling", "setting": "[6]", "value": 0.499}, {"measurement": "log2 ratio of Biotin-Ahx-Ub-VS probe labelling", "setting": "[7]", "value": -0.0227}, {"measurement": "log2 ratio of Biotin-Ahx-Ub-VS probe labelling", "setting": "[8]", "value": -0.0933}, {"measurement": "log2 ratio of Biotin-Ahx-Ub-VS probe labelling", "setting": "[9]", "value": 0.144}, {"measurement": "log2 ratio of Biotin-Ahx-Ub-VS probe labelling", "setting": "[10]", "value": 0.174}]}]}
